Experimental data reported in PubChem BioAssay AID488864 (Broad Institute, 2010).
Entries with a potency or affinity are not part of this list. Calls of active or inactive are those of the source.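 The calls were made as follows: active = ATP signal reduced by compound, with fitted active dose under ten times the top valid tested dose; inactive = the rest, compounds that increase ATP levels included.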

Assay: INS-1E beta-cell viability without cytokines, dose response, cytotoxicity control for beta-cell cytokine protection project, CellTiter-Glo luminescence, dry powder (AID 488864)
Settings: INS-1E rat beta cells, 48 h, no cytokines; series mostly up to 26 µM; activity change, negative = ATP decrease: at the top concentration

Structure (SMILES)	activity change, negative = ATP decrease
COc1ccc(S(=O)(=O)N(C)C[C@@H]2Oc3c(NC(=O)Nc4ccc(F)cc4)cccc3C(=O)N([C@H](C)CO)C[C@H]2C)cc1	1.45% (inactive)
CNC[C@@H]1Oc2c(NC(=O)Nc3cccc4ccccc34)cccc2C(=O)N([C@@H](C)CO)C[C@H]1C	-0.69% (inactive)
COc1ccc(S(=O)(=O)N(C)C[C@@H]2Oc3c(NC(=O)Nc4ccc(C(F)(F)F)cc4)cccc3C(=O)N([C@@H](C)CO)C[C@H]2C)cc1	-1.88% (inactive)
C[C@@H]1CN([C@@H](C)CO)C(=O)c2cccc(NC(=O)Nc3cccc4ccccc34)c2O[C@H]1CN(C)C(=O)NC1CCCCC1	-14.9% (inactive)
Cc1ccc(S(=O)(=O)N(C)C[C@@H]2Oc3c(NC(=O)Nc4ccccc4)cccc3C(=O)N([C@@H](C)CO)C[C@H]2C)cc1	8.13% (inactive)
COc1ccc(S(=O)(=O)N(C)C[C@@H]2Oc3c(NC(=O)Nc4cccc5ccccc45)cccc3C(=O)N(C(C)C)C[C@H]2C)cc1	0.128% (inactive)
Cc1ccc(S(=O)(=O)N(C)C[C@@H]2Oc3c(NC(=O)Nc4ccccc4)cccc3C(=O)N([C@H](C)CO)C[C@H]2C)cc1	0.0817% (inactive)
C[C@@H]1CN([C@@H](C)CO)C(=O)c2cccc(NC(=O)Nc3cccc4ccccc34)c2O[C@H]1CN(C)S(=O)(=O)c1ccc2c(c1)OCCCO2	7.84% (inactive)
COc1ccc(S(=O)(=O)N(C)C[C@@H]2Oc3c(NC(=O)c4ccc(-c5nccs5)cc4)cccc3C(=O)N([C@@H](C)CO)C[C@H]2C)cc1	-1.51% (inactive)
COc1cccc(S(=O)(=O)N(C)C[C@@H]2Oc3c(NC(=O)Nc4cccc5ccccc45)cccc3C(=O)N([C@@H](C)CO)C[C@H]2C)c1	3.81% (inactive)
